# From PubChem BioAssay (EPA / NIEHS)
# Inconclusive results are not listed. Calls of active or inactive are those of the source. The calls were made as follows: active = hit-call score of the fitted dose curve at least 0.9, where 1 is the maximum; inconclusive = response in the unintended direction; inactive = score below 0.9.
# Read-out: Broad substrate specificity ATP-binding cassette transporter ABCG2 (Homo sapiens) (UniProt Q9UNQ0)
# Test: CLD_ABCG2_48hr: CellzDirect (CLD) Gene Expression Assay for ABC Transporter (ABCG2) at 48 hours (AID 2283704);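 as to AC50: potency for induction of ABCG2 mRNA above the DMSO baseline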
# Protocol: CLD_48hr is a cell-based, multiplexed-readout assay that uses hepatocyte, a human liver primary cell, with measurements taken at 48 hours after chemical dosing in a 96-well plate.CLD_ABCG2_48hr is one of 16 assay component(s) measured or calculated from the CLD_48hr assay. It is designed to make measurements of mRNA induction, a form of inducible reporter, as detected with chemiluminescence signals by Quantitative Nuclease Protection Assay (qNPA) technology.Data from the assay component CLD_ABCG2_48hr was analyzed at the endpoint, CLD_ABCG2_48hr, in the positive analysis fitting direction relative to DMSO as the negative control and baseline of activity. Using a type of inducible reporter, gain-of-signal activity can be used to understand changes in the reporter gene as they relate to the gene ABCG2. Furthermore, this assay endpoint can be referred to as a primary readout. To generalize the intended target to other relatable targets, this assay endpoint is annotated to the transporter intended target family, where subfamily is ABC transporter.
# Human hepatocyte cultures were treated daily for two consecutive days with fresh dosing solutions containing appropriate concentrations of the 320 ToxCast chemicals (chemical identities were blinded to CellzDirect and other ToxCast collaborators), vehicle control (0.2% DMSO), and positive control inducers as summarized in Table 1. Due to the large number of treatment groups and chemicals examined, the ToxCast chemicals were divided into two groups (spanning two independent cultures of hepatocytes from separate donor preparations (Hu778: ToxCast plates 1 and 2; Hu776: ToxCast plates 3 and 4). Each preparation of human hepatocyte cultures was treated with respective vehicle control, medium only control, set of six positive controls/reference chemicals for the five hepatic receptor pathways, and a subset of eight of the ToxCast chemicals (indoxacarb, pyrithiobac-sodium, norflurazon, cyhalofop-butyl, methomyl, thiram, acetochlor, and propiconazole). These replicate data, coupled with internal replicates designed within the blinded ToxCast chemical library, provided additional data to evaluate interindividual differences between hepatocyte preparations and their potential impact on chemical profiles.Cell morphology and integrity were evaluated using phase-contrast microscopy as an indicator of hepatocyte cell health (Tyson & Green, 1987). Cultures for each treatment group (i.e., media, vehicle [0.2% DMSO], positive control inducers [multiple concentrations], and the ToxCast chemicals [multiple concentrations]) were observed and cell morphology was assessed relative to vehicle control cultures at each harvest time point (0, 6, 24, or 48 h). […] Images were evaluated at the conclusion of the study to assess changes in cell integrity and account for the effects of chemical exposure on uncharacteristic changes in concentration-dependent gene expression profiles. The results from these determinations of apparent cytotoxicity were annotated (yes/no) alongside the corresponding qNPA data for reference.At the conclusion of each treatment period, hepatocyte cultures (96-well) were washed with 1 volume of HBSS, lysed by addition of 25 ul ArrayPlate lysis buffer (HTG, Tucson, AZ), and 70 ul/well of Denaturation Oil, denatured by incubation at 95C for 10 min, and frozen at approximately -70C until analysis by nuclease protection assay (qNPA) (Roberts et al., 2007). For qNPA analysis, cell lysates were thawed at 50C for approximately 30 min, qNPA probes were added, and samples were incubated at 95C for 10 min to begin the detection process by denaturing the target RNA, dissociating the duplexes and secondary structure hybridization. At the conclusion of the hybridization period, S1 nuclease reagent was added to each sample to digest all nonprotected nucleotides at 50C for 60-90 min. […]
# Sequence of Broad substrate specificity ATP-binding cassette transporter ABCG2 (Homo sapiens) (Q9UNQ0 whole entry, looked up): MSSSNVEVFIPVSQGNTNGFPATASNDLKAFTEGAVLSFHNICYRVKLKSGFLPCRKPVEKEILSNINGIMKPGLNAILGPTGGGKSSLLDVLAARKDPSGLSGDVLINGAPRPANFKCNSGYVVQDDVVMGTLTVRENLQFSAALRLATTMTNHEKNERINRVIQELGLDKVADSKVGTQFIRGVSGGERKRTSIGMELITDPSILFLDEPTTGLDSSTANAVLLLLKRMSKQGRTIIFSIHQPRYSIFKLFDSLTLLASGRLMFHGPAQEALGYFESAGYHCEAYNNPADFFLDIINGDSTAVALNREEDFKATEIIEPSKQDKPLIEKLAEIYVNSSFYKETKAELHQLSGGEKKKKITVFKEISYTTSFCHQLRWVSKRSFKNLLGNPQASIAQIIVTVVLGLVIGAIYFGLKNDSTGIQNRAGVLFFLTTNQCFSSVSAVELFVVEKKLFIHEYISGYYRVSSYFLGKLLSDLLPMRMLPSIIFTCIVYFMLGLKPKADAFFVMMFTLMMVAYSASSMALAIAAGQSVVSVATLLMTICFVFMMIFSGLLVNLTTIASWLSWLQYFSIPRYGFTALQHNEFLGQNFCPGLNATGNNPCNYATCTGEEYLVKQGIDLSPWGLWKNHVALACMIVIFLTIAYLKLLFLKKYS
SMILES,outcome,AC50
CNC(=S)S,inactive,
COP(=S)(OC)Oc1nc(Cl)c(Cl)cc1Cl,inactive,
CCCCC(CC)COC(=O)c1ccccc1C(=O)OCC(CC)CCCC (stereo not given),inactive,
CO/C=C(/C(=O)OC)c1ccccc1Oc1cc(Oc2ccccc2C#N)ncn1,inactive,
CCCCNC(=O)OCC#CI,inactive,
C=CC1(C)OC(=O)N(c2cc(Cl)cc(Cl)c2)C1=O (stereo not given),inactive,
C=CCC1=C(C)[C@@H](OC(=O)[C@@H]2[C@@H](C=C(C)C)C2(C)C)CC1=O,inactive,
C=CCC1=C(C)C(OC(=O)C2C(C=C(C)C)C2(C)C)CC1=O (stereo not given),inactive,
N#Cc1nn(-c2c(Cl)cc(C(F)(F)F)cc2Cl)c(N)c1S(=O)C(F)(F)F (stereo not given),,31.6 µM (active)
COC(=O)C(C)Oc1ccc(Oc2ccc(Cl)cc2Cl)cc1 (stereo not given),inactive,
COC(=O)N(OC)c1ccccc1COc1ccn(-c2ccc(Cl)cc2)n1,,20 µM (active)
C#CCOS(=O)OC1CCCCC1Oc1ccc(C(C)(C)C)cc1 (stereo not given),inactive,
O=C(Nc1ccccc1)Nc1ccnc(Cl)c1,inactive,
N#CC(CCc1ccc(Cl)cc1)(Cn1cncn1)c1ccccc1 (stereo not given),inactive,
CC1COC(Cn2cncn2)(c2ccc(Oc3ccc(Cl)cc3)cc2Cl)O1 (stereo not given),inactive,
O=C(O)c1nc(Cl)ccc1Cl,inactive,
Oc1ccccc1-c1ccccc1,inactive,
Fc1ccc(Oc2ccnc3cc(Cl)cc(Cl)c23)cc1,inactive,
COc1nc(C)nc(NC(=O)NS(=O)(=O)c2ccccc2CCC(F)(F)F)n1,inactive,
Cc1cc(Cl)ccc1OCC(=O)O,inactive,

SMILES,outcome,AC50
CCOC(=O)CC(SP(=S)(OC)OC)C(=O)OCC (stereo not given),inactive,
CCCC1COC(Cn2cncn2)(c2ccc(Cl)cc2Cl)O1 (stereo not given),inactive,
COc1nc(C)nc(NC(=O)NS(=O)(=O)c2ccccc2Cl)n1,inactive,
Cc1c(F)c(F)c(COC(=O)C2C(/C=C(\Cl)C(F)(F)F)C2(C)C)c(F)c1F (stereo not given),inactive,
CC(C)C1(C)N=C(c2nc3ccccc3cc2C(=O)O)NC1=O (stereo not given),inactive,
N#Cc1cc(Br)c(O)c(Br)c1,inactive,
COP(N)(=O)SC (stereo not given),inactive,
CN(C)C(=S)SSC(=S)N(C)C,inactive,
CCCN(CCC)c1c([N+](=O)[O-])cc(S(N)(=O)=O)cc1[N+](=O)[O-],inactive,
CCOc1cc(Oc2ccc(C(F)(F)F)cc2Cl)ccc1[N+](=O)[O-],inactive,
CCCCOC(=O)c1ccccc1C(=O)OCCCC,inactive,
OC(c1ccc(Cl)cc1)(c1cncnc1)c1ccccc1Cl (stereo not given),,33.4 µM (active)
COC(=O)c1ccccc1C(=O)OC,inactive,
COC(=O)C=C(C)OP(=O)(OC)OC,inactive,
O=C(O)COc1nc(Cl)c(Cl)cc1Cl,inactive,
CC(C)Oc1cc(-n2nc(C(C)(C)C)oc2=O)c(Cl)cc1Cl,inactive,
CC(C)(C)c1ccc(CSc2cnn(C(C)(C)C)c(=O)c2Cl)cc1,inactive,
CCc1nn(C)c(C(=O)NCc2ccc(C(C)(C)C)cc2)c1Cl,,26.2 µM (active)
CCNc1nc(Cl)nc(NCC)n1,inactive,
CS/C(C)=N/OC(=O)N(C)SN(C)C(=O)O/N=C(\C)SC,inactive,
